Records with an inconclusive call do not appear. Entries that show only a call come without a potency. The source made the active and inactive calls. The call rests on the fitted dose curve; in most records, active means well fitted cell-killing curve with a large enough effect; inconclusive means small, poorly fitted or top-dose-only effect, or effect the other way; inactive means no such curve, though single readings can be large or run the other way.
Test: Quantitative High-Throughput drug screen in 47 multiple myeloma cell lines against the NCATS MIPE library collection: KMS28BM_JCRB cell viability assay (AID 1919874); further: nearly all actives have a fitted effect of over 35% in size
Conditions: CellTiter-Glo ATP, 48 h; series mostly up to 45.8 µM
Excerpt: PI: Beverly A. Mock Ph.D.
Laboratory of Cancer Biology and Genetics,
Center for Cancer Research, National Cancer Institute,
National Institute of Health, Bethesda, Maryland
Drug resistance and disease progression are common in multiple myeloma (MM) patients, underscoring the need for new therapeutic combinations. […] We hypothesized that effective combinations would reduce MYC expression and enhance p16 activity. […] These preclinical data identify potentially useful drug combinations for evaluation in drug-resistant MM and reveal potential mechanisms of combined drug sensitivity.
Described herein is the primary MIPE qHTS used to cherrypick compounds. Validated compounds were then further tested for potential synergistic activiy.
[1] Peat TJ, Gaikwad SM, Dubois W, Gyabaah-Kessie N, Zhang S, Gorjifard S, Phyo Z, Andres M, Hughitt VK, Simpson RM, Miller MA, Girvin AT, Taylor A, Williams D, D'Antonio N, Zhang Y, Rajagopalan A, Flietner E, Wilson K, Zhang X, Shinn P, Klumpp-Thomas C, McKnight C, Itkin Z, Chen L, Kazandijian D, Zhang J, Michalowski AM, Simmons JK, Keats J, Thomas CJ, Mock BA. Drug combinations identified by high-throughput screening promote cell cycle transition and upregulate Smad pathways in myeloma. Cancer Lett. 2023 Aug 1;568:216284. doi: 10.1016/j.canlet.2023.216284. Epub 2023 Jun 24. PMID: 37356470; PMCID: PMC10408729.
SEQUENCE No. (e.g., 1, 2, 3, etc.); […] (e.g., Cells, Incubation, Reagent, etc.); VALUE and DESCRIPTION.
1; Cells; 5 uL; white, solid bottom 1536-well Greiner assay plate.
2; Compounds; 23 nL; Kalypsis pin tool (Wako USA) equipped with a 1536-well pin head to transfer to the assay plates.
3; Incubation; 48 hours; 37C incubation.
4; Reagent;5uL; CellTiter Glo (Promega).
5; Detector; 425V; Luminescence; Viewlux PerkinElmer.
NOTES (numbers refer to Sequence numbers above)
1. The cell-based screening methods employed in this study were like those previously published. Briefly, the corresponding myeloma cell lines were screened in 1,536-well plates with 500 cells, 5-uL per well for inhibition of cell viability (assessed by measuring ATP levels with CellTiterGlo).
2. NCATS MIPE 4.0 library of approved and investigational drugs were added using the Kalypsis pin tool. Wells treated with DMSO only for 100% viability and media only for 0% viability were used as controls.
3. The assay plates were covered and incubated for 48 hours in a 37C, 5% CO2 incubator with controlled humidity.
4. After 48 hours, CellTilter-GloTM luminescent substrate mix (Promega) reagent was added to the assay plate and plates we incubated for 5 min at room temperature.
5. Signal was measured as median relative luminescence units on a ViewLux (PerkinElmer) multiplate reader.
[1] Heske CM, Davis MI, Baumgart JT, Wilson K, Gormally MV, Chen L, Zhang X, Ceribelli M, Duveau DY, Guha R, Ferrer M, Arnaldez FI, Ji J, Tran HL, Zhang Y, Mendoza A, Helman LJ, Thomas CJ. Matrix Screen Identifies Synergistic Combination of PARP Inhibitors and Nicotinamide Phosphoribosyltransferase (NAMPT) Inhibitors in Ewing Sarcoma. Clin Cancer Res. 2017 Dec 1;23(23):7301-7311. doi: 10.1158/1078-0432.CCR-17-1121. Epub 2017 Sep 12. PMID: 28899971; PMCID: PMC6636827.
Potency means the concentration at half of the fitted maximal effect.

Compound | Potency
C[C@]12C=CC(=O)C=C1CC[C@@H]1[C@@H]2[C@@H](O)C[C@@]2(C)[C@@H]1CC[C@]2(O)C(=O)CO | inactive
COc1cc2ncnc(Nc3cc(Br)c(O)c(Br)c3)c2cc1OC | inactive
C[C@H](c1ccc(F)cc1CCCC(=O)O)N(c1cc(F)ccc1F)S(=O)(=O)c1ccc(Cl)cc1 | 16.6 µM (active)
COc1ccnc(CS(=O)c2nc3ccc(OC(F)F)cc3[nH]2)c1OC (stereo not given) | inactive
O=C(Nc1ncc(SCCN2CCCC2)s1)[C@]1(c2ccc(S(=O)(=O)C3CC3)cc2)C[C@@H]1C1CCCCC1 | 8.33 µM (active)
OC[C@H]1O[C@@H](Oc2ccc(O)cc2)[C@H](O)[C@@H](O)[C@H]1O | inactive
O=C(CC12CC3CC(CC(C3)C1)C2)Nc1cccc2nc(NCCNCCO)ccc12 | 23.5 µM (active)
N#CC(c1ccc(Cl)cc1)c1c(Cl)cc(-n2ncc(=O)[nH]c2=O)cc1Cl (stereo not given) | inactive
C[C@H]1O[C@@H](n2cc(F)c(=O)[nH]c2=O)[C@H](O)[C@H]1O | inactive
CN1C(=O)C[C@H](C(=O)N[C@@H](Cc2cnc[nH]2)C(=O)N2CCC[C@@H]2C(N)=O)NC1=O | 8.33 µM (active)
COc1cc(C=CC(=O)O)ccc1O | inactive
CCC(=O)NCC[C@@H]1CCc2ccc3c(c21)CCO3 | inactive
CCN1CCC(n2cc(CNc3cc(Cl)c4ncc(C#N)c(Nc5ccc(F)c(Cl)c5)c4c3)nn2)CC1 | 20.9 µM (active)
CC(=O)NCCC(=O)N[C@@H](CCC(N)=O)C(=O)N[C@@H](CO)C(=O)N[C@@H](CCC(N)=O)C(=O)N[C@@H](CCC(N)=O)C(=O)N[C@H](C(=O)N[C@@H](Cc1ccccc1)C(=O)N[C@]1(C)CCCCCCC=CCCC[C@@](C)(C(=O)N[C@@H](CCC(N)=O)C(=O)N[C@@H](CC(N)=O)C(N)=O)NC(=O)[C@H](CC(C)C)NC(=O)[C@H](CC(C)C)NC(=O)[C@@H](CCCNC(=N)N)NC(=O)[C@H](Cc2c[nH]c3ccccc23)NC(=O)[C@H](CC(C)C)NC(=O)[C@H](CC(N)=O)NC1=O)[C@H](C)O | inactive
CN(C)CCOc1cc(-c2cn[nH]c2)ccc1NC(=O)C1COc2ccccc2O1 (stereo not given) | 5.9 µM (active)
CN(C)c1nc(Cc2ccc(NC(=O)c3ccc(C(F)(F)F)cc3)cc2)nc(N(C)C)c1CC(=O)O | inactive
COc1cc2nccc(Oc3ccc(NC(=O)Nc4ccc(F)cc4F)c(F)c3)c2cc1OC | 1.05 µM (active)
CC(C)(O)CC(=O)NCCn1ccc2ncnc(Nc3ccc(Oc4cccc(C(F)(F)F)c4)c(Cl)c3)c21 | 26.4 µM (active)
Clc1ccc(COC(Cn2ccnc2)c2ccc(Cl)cc2Cl)c(Cl)c1 (stereo not given) | 20.9 µM (active)
O=C1C(CCC(O)c2ccc(F)cc2)C(c2ccc(O)cc2)N1c1ccc(F)cc1 (stereo not given) | inactive

Compound | Potency
Cc1cc(OCCCS(C)(=O)=O)cc(C)c1-c1cccc(COc2ccc3c(c2)OC[C@H]3CC(=O)O)c1 | 20.9 µM (active)
O=C(C=Cc1ccc(O)cc1)c1ccc(O)cc1O | 14.8 µM (active)
CCCCCCOC(=O)N=C(N)c1ccc(NCc2nc3cc(C(=O)N(CCC(=O)OCC)c4ccccn4)ccc3n2C)cc1 | 23.5 µM (active)
Nc1nc(Cl)nc2c1ncn2[C@@H]1O[C@H](CO)[C@@H](O)[C@H]1F | 0.0235 µM (active)
OC1CCC(Nc2ncc3nc(Nc4c(F)cc(F)cc4F)n([C@@H]4CCOC4)c3n2)CC1 (stereo not given in full) | inactive
COc1nc(C)cnc1NS(=O)(=O)c1cccnc1-c1ccc(-c2nnco2)cc1 | inactive
CCCCC(C)(C)[C@H](O)C=C[C@H]1[C@H](O)CC(=O)[C@H]1CC=CCCCC(=O)O | inactive
COC(=O)Nc1ccc(-c2nc(N3CCOCC3)c3cnn(C4CCN(C(=O)OC)CC4)c3n2)cc1 | 0.59 µM (active)
NC(=O)c1ccc(N(C(N)=O)c2c(F)cccc2F)nc1-c1ccc(F)cc1F | inactive
C[C@@H](N)c1ccc(C(=O)Nc2ccnc3[nH]ccc23)cc1 | 23.5 µM (active)
Cc1ccc2c(c1)c1c(n2CCc2ccc(C)nc2)CCN(C)C1 | inactive
CNC(=O)c1ccc2c(C(=Nc3cccc(CN(C)C)c3)c3ccccc3)c(O)[nH]c2c1 | 8.33 µM (active)
CC1CNc2c(cccc2S(=O)(=O)N[C@@H](CCCN=C(N)N)C(=O)N2CC[C@@H](C)C[C@@H]2C(=O)O)C1 (stereo not given in full) | inactive
CC1C(=O)OC2C(O)C34C5CC(C(C)(C)C)C36C(OC(=O)C6O)OC4(C(=O)O5)C12O (stereo not given) | inactive
CN(C)c1ccc(-c2nc3ncc(Cl)c(N4CCN(CC(=O)Nc5nccs5)CC4)c3[nH]2)cc1 | 2.35 µM (active)
C#CCN(C)CC1=Cc2ccccc2Oc2ccccc21 | inactive
CN1CCN(c2ncc(-c3cc(Cl)cc(Cl)c3Cl)c(N)n2)CC1 | inactive
CC1CCN(c2cc(N3CCN(C)CC3)ccc2NC(=O)c2cc(C#N)c[nH]2)CC1 | inactive
CCc1cccc(CC)c1NC(=O)N1Cc2[nH]nc(NC(=O)c3ccc(N4CCN(C)CC4)cc3)c2C1 | 1.18 µM (active)
Cc1nc(C(=O)NCC(=O)O)c(O)c2ccc(Oc3ccccc3)cc12 | inactive
